Here are results for 21 compounds from PubChem BioAssay (Tox21).

Inconclusive results are not listed. Calls of active or inactive are those of the source. Unless noted, calls come from the whole dose curve; as a rule, active = well fitted curve in the direction sought with a large enough effect in the repeat runs; inconclusive = weak or mixed curves; inactive = no such curve, though single readings can be large; an effect the other way counts as inactive or inconclusive.

Test [1] is described as follows: qHTS assay to identify small molecule antagonists of the estrogen related receptor (ERR) signaling pathway - cell viability counter screen (AID 1224818). Note: potency is the fitted concentration of half-maximal effect. The method, boiled down: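 Cytotoxicity counter screen: fluorescence from CellTiter-Fluor, added after 17.5 h compound exposure at 37 C and read 30 min later. ERR cell line seeded at 2,000 cells/well, preincubated 6 h before dosing.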

The nature of test [2]: qHTS assay to identify small molecule agonists of the estrogen related receptor (ERR) signaling pathway (AID 1224820). Note: potency is the fitted concentration of half-maximal effect. The method, boiled down:
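Luminescence readout (One-Glo, 30 min RT) from NTP-supplied ERR cell line exposed to compounds for 18 h at 37 C. Cells seeded 2,000 per well and pre-incubated 6 h before pin-tool compound transfer.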
(In qHTS, concentration-response curves come from the screen itself.)

The test system of test [3] is estrogen-related receptor alpha (ERRalpha) with PGC-1alpha coactivator, human. Put plainly: qHTS assay to identify small molecule antagonists of the estrogen related receptor signaling pathway with the pleiotropic PPARgamma coactivator (PGC) (AID 1224821; calls by dose curve; note: nearly all actives have a fitted effect of over 50% in size; note: potency is the fitted concentration of half-maximal effect). The method, boiled down: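 PGC/ERR reporter cells; 6 h pre-incubation 37 C/5% CO2; pin-tool compound in DMSO, 18 h 37 C; One-Glo added, 30 min RT; luminescence read. qHTS antagonist mode.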

Test [4] in a line: qHTS assay to identify small molecule antagonists of the estrogen related receptor signaling pathway with the pleiotropic PPARgamma coactivator (PGC) cell viability counter screen (AID 1224822; note: potency is the fitted concentration of half-maximal effect). In short, it runs like this:
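Viability counter-screen read by fluorescence intensity after 30 min with CellTiter-Fluor at 37 C; PGC/ERR reporter cells were exposed to compounds for 17.5 h at 37 C following a 6 h preincubation.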

A short description of test [5]: qHTS assay to identify small molecule agonists of the estrogen related receptor signaling pathway with the pleiotropic PPARgamma coactivator (PGC) (AID 1224823). Note: potency is the fitted concentration of half-maximal effect. In short, it runs like this: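 Luminescence readout (One-Glo, 30 min RT) from PGC/ERR cell line treated 18 h at 37 C with pin-tool-delivered DMSO compound solutions; cells plated 6 h before dosing. Quantitative HTS format.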

A short description of test [6]: qHTS assay to identify small molecule antagonists of the estrogen related receptor (ERR) signaling pathway from Tox21 library - cell viability counter screen (AID 1224834). Note: nearly all actives have a fitted effect of over 30% in size. The method, boiled down: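 CellTiter-Fluor fluorescence, read after 30 min at 37 C, measures viability of ERR cells. Cells plated at 2,000/well and incubated 6 h before pin-tool compound addition, then exposed 17.5 hours at 37 C.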

For test [7], the target named is Luciferin 4-monooxygenase (Photinus pyralis) (UniProt P08659). Put plainly: qHTS assay to identify small molecule inhibitors of firefly luciferase (AID 1224835). Note: series mostly up to about 120 µM; nearly all actives have a fitted effect of over 25% in size. The method, boiled down:
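Inhibition of purified Photinus luciferase is measured by luminescence. Substrate levels (D-luciferin, ATP) sit at their KM values. Each compound is tested in a concentration series.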

Test [8] in a line: qHTS assay to identify small molecule agonists of the constitutive androstane receptor (CAR) signaling pathway - cell viability counter screen (AID 1224836). Note: series mostly up to about 92 µM; nearly all actives have a fitted effect of over 45% in size. In short, it runs like this:
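HepG2-CYP2B6-hCAR, 2500 cells/well, 4 h pre-incubation; cpd 15 conc + PK11195 0.75 uM final; 23 h, 37 C/5% CO2; CellTiter-Fluor, fluorescence.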

Luciferin 4-monooxygenase (Photinus pyralis), sequence (P08659 whole entry, looked up): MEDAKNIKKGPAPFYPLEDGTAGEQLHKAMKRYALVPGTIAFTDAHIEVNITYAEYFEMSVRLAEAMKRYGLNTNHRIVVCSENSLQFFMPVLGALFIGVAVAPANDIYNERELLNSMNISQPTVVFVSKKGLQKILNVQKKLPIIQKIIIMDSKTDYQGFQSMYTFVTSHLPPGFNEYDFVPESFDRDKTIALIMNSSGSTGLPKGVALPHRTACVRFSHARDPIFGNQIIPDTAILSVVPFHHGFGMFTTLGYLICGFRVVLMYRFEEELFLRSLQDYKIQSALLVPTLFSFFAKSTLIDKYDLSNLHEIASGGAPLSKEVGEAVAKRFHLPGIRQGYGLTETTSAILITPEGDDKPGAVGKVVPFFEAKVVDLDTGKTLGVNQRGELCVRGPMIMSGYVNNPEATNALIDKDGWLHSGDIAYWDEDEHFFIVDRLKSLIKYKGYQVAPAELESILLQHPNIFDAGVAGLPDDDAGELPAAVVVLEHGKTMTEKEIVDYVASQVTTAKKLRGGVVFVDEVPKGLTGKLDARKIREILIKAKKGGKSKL

Consider `CSc1nc(N)c2ncn([C@@H]3O[C@H](COP(=O)(O)OP(=O)(O)O)C(O)[C@H]3O)c2n1` (stereo not given in full), for which the Potency result in test [1], in test [2], in test [3], in test [4] and in test [5] was “inactive” throughout.
On to `COc1cc2nc(N3CCCN(C)CC3)nc(NC3CCN(Cc4ccccc4)CC3)c2cc1OC`, for which the Potency was 24.6 µM (active) in test [1], 28.7 µM (active) in test [3] and 10.6 µM (active) in test [4]. Moreover, the Potency entry in test [2] and in test [5] was “inactive” each time.
In the case of `Nc1nc(SCc2ccc([N+](=O)[O-])cc2)c2ncn([C@@H]3O[C@H](CO)C(O)[C@H]3O)c2n1` (stereo not given in full), the Potency entry in test [1], in test [2], in test [3], in test [4] and in test [5] was “inactive” in each case.
`NCCCCN`: the Potency result in test [1], in test [2], in test [3], in test [4] and in test [5] was “inactive” throughout.
Turning to `Cn1c(=O)c2[nH]c(C3CCCC3)nc2n(C)c1=O`, the Potency entry in test [1], in test [2], in test [3], in test [4] and in test [5] was “inactive” in each case.
As to `COc1ccc(CCn2nnnc2C2(c3ccc(C)cc3)CC2)cc1`, the Potency entry in test [1], in test [2], in test [3], in test [4] and in test [5] was “inactive” in each case.
Turning to `Cn1ccnc1`, the Potency result in test [1], in test [2], in test [3], in test [4], in test [5] and in test [6] was “inactive” throughout. Moreover, the Potency entry in test [7] and in test [8] was “inactive” each time.
Turning to `S=C(S)N1CCCC1`, the Potency result in test [1], in test [2] and in test [5] was “inactive” in each case. Besides, the Potency in test [3] was 3.22 µM (active); in test [4], 0.287 µM (active).
Take `O=C(O)c1ccccc1Nc1ccccc1`: the Potency result in test [1], in test [2], in test [3], in test [4] and in test [5] was “inactive” throughout.
On to `CC(/C=C/c1cccc(Oc2ccc(F)cc2)c1)N(O)C(N)=O` (stereo not given), for which the Potency result in test [1], in test [2], in test [3], in test [4] and in test [5] was “inactive” each time.
Regarding `O=C(O)c1ccccc1Nc1cccc(OCc2ccc3ccccc3n2)c1`, the Potency result in test [1], in test [2], in test [3], in test [4] and in test [5] was “inactive” each time.
Turning to `CC(C)(CO)Cc1cc(C(C)(C)C)c(O)c(C(C)(C)C)c1`, the Potency result in test [1], in test [2], in test [3], in test [4] and in test [5] was “inactive” in each case.
As for `COc1ccc(NC(=O)c2ccc(-c3ccc(-c4noc(C)n4)cc3C)cc2)cc1N1CCN(C)CC1`, the Potency entry in test [1], in test [2], in test [3], in test [4] and in test [5] was “inactive” throughout.
For `O=C(O)[C@H]1NCCC[C@H]1C(=O)O`, the Potency entry in test [1], in test [2], in test [3], in test [4] and in test [5] was “inactive” each time.
As for `O=c1ccc2ccc(O)c(O)c2o1`, the Potency result in test [1], in test [2], in test [3], in test [4] and in test [5] was “inactive” in each case.
As to `COc1cccc(-c2cc(=O)c3ccccc3o2)c1N`, the Potency result in test [1], in test [3] and in test [4] was “inactive” each time. Further, the Potency in test [2] is 1.96 µM (active); in test [5] it was 1.88 µM (active).
For `NC(N)=N[C@@H](CCC(=O)O)C(=O)O`, the Potency result in test [1], in test [2], in test [3], in test [4] and in test [5] was “inactive” in each case.
For `CN(C)C(N)=NCCC[C@H](N)C(=O)O`, the Potency result in test [1], in test [2], in test [3], in test [4] and in test [5] was “inactive” in each case.
Regarding `COc1cc2c(cc1O)CC[C@@H]1[C@@H]2CC[C@]2(C)[C@@H](O)CC[C@@H]12`, the Potency entry in test [1], in test [2], in test [3], in test [4] and in test [5] was “inactive” each time.
Consider `O=c1ccc2c(OCCCCc3ccccc3)c3ccoc3cc2o1`, for which the Potency result in test [1], in test [2], in test [3], in test [4] and in test [5] was “inactive” in each case.
On to `CN1C2CCC1CC(OC(=O)c1c[nH]c3ccccc13)C2` (stereo not given), for which the Potency result in test [1] and in test [4] was “inactive” throughout.
